Test results as given in PubChem BioAssay AID1259418 (Broad Institute, 2018).
The campaign covered roughly 3,400 compounds. About 840 (25%) were called active. Inconclusive results (about 11%) are left out. These entries were drawn from the full list. Measured potencies and affinities stand elsewhere. A number with no mark means an inactive call.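 How the source made its calls: active means fitted half-maximal concentration of signal decrease at or below twice the sample's top tested concentration; inconclusive means flat curve between -70 and -30 percent, or poor fit; inactive means flat within 30 percent, signal rise, or potency above limit.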

Assay: T. gondii growth inhibition with IFN-gamma, dose response, cell-based, ME49Luc, HeLa, luciferase, 72 h (AID 1259418)
Conditions: T. gondii ME49Luc in IFN-y HeLa, hits give low values, -100% = high-dose IFN-γ control wells; at 19.5 µM unless noted

SMILES	max activity
O=C(NCCc1csc(-c2ccccc2)n1)[C@H]1CSCN1C(=O)Cc1cccs1	12.6%
COc1cc(C(=O)Nc2ccc(-c3nc(-c4ccc(C)cc4C)co3)cc2)cc(OC)c1OC	27.4% [at 5 µM]
COc1ccc(C(=O)Nc2ccc(-c3nc(-c4cc(C)ccc4C)co3)cc2)cc1OC	9.52% [at 0.35 µM]
O=C(Nc1ccc(-c2nc(-c3ccccc3)co2)cc1)Nc1cc(F)ccc1F	10.9% [at 2.6 µM]
Cc1ccc(C)c(-c2coc(-c3ccc(NC(=O)c4ccccc4)cc3)n2)c1	11.8% [at 2.6 µM]
COc1ccc(C)cc1NC(=O)Nc1ccc(-c2nc(-c3ccc(C)cc3C)co2)cc1	20.4%
COc1ccc(C(=O)Nc2ccc(-c3nc(-c4ccc(C)cc4C)co3)cc2)cc1OC	45%
Cc1ccc(-c2coc(-c3ccc(NC(=O)Nc4ccc(F)cc4F)cc3)n2)cc1	92.1%
COc1ccccc1NC(=O)Nc1ccc(-c2nc(-c3cc(C)ccc3C)co2)cc1	9.93% [at 0.16 µM]
COC(=O)c1ccc(NC(=O)Nc2ccc(-c3nc(-c4ccccc4)co3)cc2)cc1	75.7% [at 10 µM]
Cc1nc(CCNC(=O)C2CCN(C(=O)c3ccc(Br)o3)CC2)cs1	9.93% [at 5 µM]
Cc1ccc(C)c(-c2coc(-c3ccc(NC(=O)c4cccs4)cc3)n2)c1	62.5%
Cc1ccc(-c2coc(-c3ccc(NC(=O)c4cccs4)cc3)n2)cc1	20.5% [at 0.35 µM]
COc1cc(NC(=O)Nc2ccc(-c3nc(-c4ccc(C)cc4)co3)cc2)cc(OC)c1OC	-16.6% [at 0.68 µM]
COc1cc(C(=O)Nc2ccc(-c3nc(-c4cc(C)ccc4C)co3)cc2)cc(OC)c1OC	-22.7% [at 0.16 µM]
COC[C@H]1CN(C)C[C@]12CCN(C(=O)c1cc3ccccc3s1)C2	13.1%
COc1ccccc1-c1nc(C)c(-c2ccc(SCC(=O)OCc3ccccc3)nn2)s1	8.29% [at 10 µM]
Cc1oc(-c2cccc(Cl)c2)nc1CSc1nc2c(c(=O)[nH]1)CN(Cc1ccc(F)cc1)CC2	15.7%
Cc1cccc(C)c1NC(=O)CN1CCC2(CC1)N=C(c1ccc(F)cc1)C(=O)N2	10% [at 1.35 µM]
Cc1nc(OCC(=O)Nc2cccc(Cl)c2C)c2ccccc2n1	33.5% [at 0.16 µM]
Cc1ccc(CSC2=Nc3ccccc3C3=NC(CC(=O)NCc4ccc(F)cc4)C(=O)N23)cc1 (stereo not given)	13.6% [at 1.35 µM]
COc1ccc(CNC(=O)CC2N=C3c4ccccc4N=C(SCc4ccc(C)cc4C)N3C2=O)cc1 (stereo not given)	-42%
COc1ccc(CNC(=O)CCC2N=C3c4ccccc4N=C(SCc4ccc(C)cc4)N3C2=O)cc1 (stereo not given)	16.4% [at 1.35 µM]
CCCCNC(=O)CC1N=C2c3ccccc3N=C(SCc3ccc(F)cc3)N2C1=O (stereo not given)	8.45% [at 2.6 µM]
COc1ccc(CNC(=O)CC2N=C3c4ccccc4N=C(SCc4ccccc4F)N3C2=O)cc1 (stereo not given)	17.8% [at 10 µM]

SMILES	max activity
COc1ccc(CNC(=O)CC2N=C3c4ccccc4N=C(SCc4cccc(F)c4)N3C2=O)cc1 (stereo not given)	12.5% [at 1.35 µM]
CCOc1ccccc1-c1nc(CSc2nc3c(c(=O)[nH]2)CN(Cc2ccccc2)CC3)c(C)o1	18.7%
O=C1CCc2cc(NC(=O)C3CCC3)ccc2N1	-4.89% [at 0.68 µM]
CCC(=O)N1CCC2(CC1)Nc1cc(F)ccc1-n1cccc12	8.79% [at 0.68 µM]
CC1CCCN(c2nc(-c3ccc(Cl)cc3)nc3ccccc23)C1 (stereo not given)	-6.84% [at 2.6 µM]
COc1ccccc1-c1nc(C)c(-c2ccc(SCc3cccc(C)c3)nn2)s1	12.4% [at 10 µM]
COCCCNC1=NCCNC12CCN(S(=O)(=O)c1ccc(C)c(C)c1)CC2	15.1% [at 0.16 µM]
Clc1ccccc1CSc1nc(NC2CCCCC2)c2ccccc2n1	13.8%
Cc1ccc(-c2nc3c(s2)CN(C(=O)Nc2ccccc2C(F)(F)F)CC3)cc1	101% [at 10 µM]
COc1ccc(-c2nc(Nc3cc(C)ccc3C)c3ccccc3n2)cc1	25.6%
CCCNC(=O)N1[C@H](C#N)[C@@H](c2ccc(-c3ccccc3F)cc2)[C@H]1CO	-20.5% [at 0.6 µM]
CCCNC(=O)N1[C@H](C#N)[C@H](c2ccc(-c3ccccc3F)cc2)[C@H]1CO	-14.6%
CCc1nc(OCC(=O)Nc2cc(Cl)c(OC)cc2OC)c2ccccc2n1	17% [at 0.16 µM]
COc1ccc(OC)c(NC(=O)N2CCc3nc(-c4ccc(C)cc4)sc3C2)c1	13.3%
CN1C(=O)CCc2cc(NC(=O)c3ccco3)ccc21	172%
COc1ccc(OC)c(NC(=O)N2CCc3nc(-c4ccccc4)sc3C2)c1	6.12%
CCC(C(=O)N1CCC[C@@H]1C(=O)NCCc1csc(-c2ccccc2)n1)c1ccccc1 (stereo not given in full)	13.1% [at 2.6 µM]
Cc1ccc(CN2CCCn3nc(C(=O)N4CCC(N5CCCCC5)CC4)cc3C2=O)cc1	-18.3% [at 5 µM]
O=C(Nc1ccc(-c2nc(-c3ccccc3)co2)cc1)NC1CCCCC1	71.1%
Fc1cccc(-c2noc(-c3ccc(N4CCC(N5CCCCC5)CC4)nc3)n2)c1	21.6% [at 5 µM]
Cc1cccc(-c2noc(-c3ccc(N4CCC(N5CCCCC5)CC4)nc3)n2)c1	26.5% [at 10 µM]
Cc1ccc(-c2nc(Cn3nnc(-c4nc(-c5ccc(Br)cc5)no4)c3C)c(C)o2)cc1	26.9%
O=C(Cn1cccc1-c1nc(-c2ccccc2)cs1)N1CCC(N2CCCCC2)CC1	7.65% [at 10 µM]
Cc1ccc(Nc2ncnc3c2cnn3-c2ccc(Cl)cc2)cc1	81.3% [at 10 µM]
O=C(Nc1ccc(Br)cc1)Nc1ccc(-c2nc(-c3ccccc3)co2)cc1	-11.6%

SMILES	max activity
CCc1cc(C(=O)Nc2ccc(C)cc2-c2cc(C)[nH]n2)c2c(C)noc2n1	19.5% [at 10 µM]
O=C(NCCN1CCCC1)[C@H]1[C@H](CO)[C@H]2Cn3c(cccc3=O)[C@H]2N1Cc1ccccn1	48.1%
C=CCN1C(=O)COC2(CCN(Cc3ccc(C)s3)CC2)C1C (stereo not given)	27.2%
COc1ccc(NC(=O)CN2CCC3(CC2)N=C(c2ccc(F)cc2)C(=O)N3)cc1OC	-16.1% [at 10 µM]
Cc1ccc2c(c1)cc(S(=O)(=O)c1ccccc1)c(=O)n2CC(=O)N1CCCC1	-8.58% [at 5 µM]
Cc1ccc2c(c1)cc(S(=O)(=O)c1ccccc1)c(=O)n2CC(=O)N1CCCCC1	-6.78% [at 0.68 µM]
Clc1ccccc1-c1nc(NCCN2CCCc3ccccc32)c2ccccc2n1	37.1%
Cc1ccc(-c2nc(CN3CCN(C(=O)Nc4ccc(Cl)cc4)CC3)c(C)o2)cc1	22.8% [at 0.16 µM]
Cc1ccc(-c2nc(CN3CCN(C(=O)Nc4cccc(C)c4)CC3)c(C)o2)cc1	-23.6%
CCOC(=O)c1ccc(NC(=O)N2CCN(Cc3nc(-c4cccc(Cl)c4)oc3C)CC2)cc1	13.5% [at 1.35 µM]
Cc1ccc(NC(=O)N2CCN(Cc3nc(-c4ccccc4C)oc3C)CC2)cc1	9.16% [at 2.6 µM]
Cc1ccc(NC(=O)N2CCN(Cc3nc(-c4ccc(C)cc4)oc3C)CC2)cc1	13.6% [at 0.16 µM]
CCc1ccc(NC(=O)N2CCN(Cc3nc(-c4ccc(C)cc4)oc3C)CC2)cc1	-17.1% [at 0.68 µM]
CCCNC(=O)N1CCN(Cc2nc(-c3ccc(OCC)cc3)oc2C)CC1	7.68%
Cc1ccc(-c2nc(CN3CCN(C(=O)NC(C)C)CC3)c(C)o2)cc1	-10.1% [at 0.35 µM]
COC(=O)c1cccc(NC(=O)Nc2ccc(-c3nc(-c4ccc(C)cc4C)co3)cc2)c1	21.2%
Cc1ccc(-c2coc(-c3ccc(NC(=O)c4ccccc4)cc3)n2)c(C)c1	20.4% [at 10 µM]
Cc1ccc(-c2coc(-c3ccc(NC(=O)Nc4ccc5c(c4)OCCO5)cc3)n2)c(C)c1	48.2%
Cc1ccc(CNC(=O)C2(C)CCC(=O)N2CCc2c[nH]c3ccccc23)cc1 (stereo not given)	-12.5% [at 0.35 µM]
O=C(Nc1ccc(-c2nc(-c3ccccc3)co2)cc1)Nc1ccccc1Br	65.8% [at 10 µM]
Cc1ccc2c(c1C)-n1cccc1C1(CCN(C(=O)CC(C)C)CC1)N2	7.04% [at 0.68 µM]
O=C(Cc1ccccc1Cl)N1CCC2(CC1)Nc1ccccc1-n1cccc12	15.3% [at 10 µM]
COc1ccc(S(=O)(=O)N2CCC[C@@H]2C(=O)NCCc2csc(C)n2)cc1Cl	8.05% [at 10 µM]
CCOCCCNC(=O)c1ccc2ccc(N3CCN(CC4CC4)CC3)n2c1	42.5%
CCOc1cccc(-c2noc(-c3nnn(Cc4nc(-c5cccc(C)c5)oc4C)c3C)n2)c1	8.84%
